Only some compounds are listed: those with a hit (about 28% of all), similar ones and a draw of the others.
CYP2C9 activ: human CYP2C9 activators, primary screen, biochemical, luminescence. Cytochrome P450 2C9 (Homo sapiens), P11712. recombinant CYP2C9, luciferin-H conversion; active compounds read high; factor 1 = untreated enzyme, 0 = blocked. activation factor at 5 µM. hit rate 1.4% among 96,000. AID 1024, 2008;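 active = activation factor of 2 or more for CYP2C9 at a 5 µM dose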;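 also: 0 = sulfaphenazole-blocked wells and 1 = vehicle-only wells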
PTK2B oligo ant: antagonists of Pyk2 self-association, primary screen, Q293 cells, FERM NanoBiT luminescence, HTS; Protein-tyrosine kinase 2-beta (Homo sapiens), Q14289; active compounds read low; z-score (the deposit names both 25 µM and 10 µM); hit rate 0.83% among 99,000; AID 1347419, 2020;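 active = Z-score of -3 or lower, scaled per plate to the spread of control and sample wells; inactive = z-score above -3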;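 also: negative z-score means lost luminescence so less FERM oligomerization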
CYP2C19 activ: human CYP2C19 activators, primary screen, biochemical, luminescence; Cytochrome P450 2C19 (Homo sapiens), P33261; recombinant CYP2C19, luciferin-H EGE luminescence; active compounds read high; 0 = fully inhibited enzyme, 1 = untreated enzyme; activation factor at 5 µM; 96,000 tested, under 10 active; AID 1025, 2008;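 active = activation factor of at least 2 at 5 µM in the primary screen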;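 also: 0 = wells with 2.5 mM tranylcypromine and 1 = vehicle-only wells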
CYP2C9 inhib: blockers of cytochrome P450 2C9 activity – biochemical, luminescence, ADME assay, primary screen | P11712 | CYP2C9 Supersomes, luciferin-H conversion | inhibition, % at 5 µM | hit rate 20% among 96,000;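 active = blocking of liver enzyme CYP2C9 beyond about 50% at 5 µM, limit read from the data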
CYP2C19 inhib: blockers of cytochrome P450 2C19 activity – biochemical, luminescence, ADME assay, primary screen; P33261; CYP2C19 Supersomes, luciferin-H EGE luminescence, 30 min; inhibition, % at 5 µM; hit rate 21% among 96,000;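 active = CYP2C19 inhibition above a set limit at 5 µM in the primary screen, cut at about 50% in these data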;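 also: plate controls were negative control wells for no effect and 2.5 mM tranylcypromine positive control for full effect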
* hit, by the source's call.

For CCN(CC)CCNC(=O)c1c(O)c2cc(OC)c(OC)cc2[nH]c1=O the results were PTK2B oligo ant 0.51.
COC(=O)c1sccc1NC(=O)CSc1ccc(Cl)cc1 was read as CYP2C9 activ 0.8, PTK2B oligo ant -0.81, CYP2C19 activ 0.9, CYP2C9 inhib 17 and CYP2C19 inhib 6.
Screening CCOc1ccccc1OCCCC(=O)N1CCN(S(=O)(=O)c2ccc(C)cc2)CC1 returned CYP2C9 activ 0.5, PTK2B oligo ant -0.79, CYP2C19 activ 0.1, CYP2C9 inhib 46 and CYP2C19 inhib 86*.
`O=C(NCCN1C(=O)C2C3C=CC(C3)C2C1=O)N1CCOCC1` (stereo not drawn) gave CYP2C9 activ 1, CYP2C19 activ 1.1, CYP2C9 inhib -2 and CYP2C19 inhib -8.
For CCNC(=O)N(C(=O)NCC)n1c(C)nnc1C the results were CYP2C9 activ 1.1, PTK2B oligo ant -0.56, CYP2C19 activ 1.1, CYP2C9 inhib -9 and CYP2C19 inhib -9.
Cc1cc(C(=O)CSc2nnnn2C)c(C)n1CCc1ccc(Cl)cc1 was read as CYP2C9 activ 0.9, PTK2B oligo ant 0.16, CYP2C19 activ 0.8, CYP2C9 inhib 9 and CYP2C19 inhib 22.
For Cc1ccc(NC(=O)CCC(=O)NNC(=O)C(c2ccccc2)c2ccccc2)c(C)c1 the results were CYP2C9 activ 1, PTK2B oligo ant -0.29, CYP2C19 activ 1, CYP2C9 inhib -5 and CYP2C19 inhib 0.
Screening Cc1nc2ccccc2n1CC(O)Cn1c(C(F)(F)F)nc2ccccc21 (stereo not drawn) returned CYP2C9 activ 0.3, PTK2B oligo ant 0.17, CYP2C19 activ 0.7, CYP2C9 inhib 72* and CYP2C19 inhib 33.
Cc1ccc(NS(=O)(=O)N(C)C)cc1 was read as PTK2B oligo ant 0.07.
`c1ccc(CN2CCN(C3=Nc4cccc5cccc3c45)CC2)cc1` gave CYP2C9 activ 0.9, PTK2B oligo ant 0.4, CYP2C19 activ 0.4, CYP2C9 inhib 14 and CYP2C19 inhib 57*.
For CC(C)N(Cc1nc(-c2ccccc2)no1)C(=O)c1ccc2c(c1)OCO2 the results were CYP2C9 activ 0.6, PTK2B oligo ant -1.3, CYP2C19 activ 0.3, CYP2C9 inhib 43 and CYP2C19 inhib 69*.
`O=C(CSC1=NCCS1)Nc1ccc(S(=O)(=O)NC2CCCCC2)cc1` gave CYP2C9 activ 0.4, PTK2B oligo ant 0.34, CYP2C19 activ 0.8, CYP2C9 inhib 56* and CYP2C19 inhib 24.
For O=C(O)CCCNCc1ccccc1F the results were CYP2C9 activ 1.1, PTK2B oligo ant -0.09, CYP2C19 activ 1.1, CYP2C9 inhib -7 and CYP2C19 inhib -7.
For O=C(CN(C1CCCCC1)S(=O)(=O)c1ccc(F)cc1)NCc1ccncc1 the results were CYP2C9 activ 0.2, PTK2B oligo ant -0.32, CYP2C19 activ 0.1, CYP2C9 inhib 83* and CYP2C19 inhib 86*.
Cc1ccc(Oc2cc(C)nc(-c3ccccc3O)n2)cc1 was read as CYP2C9 activ 0.2, PTK2B oligo ant 0.75, CYP2C19 activ 0.2, CYP2C9 inhib 79* and CYP2C19 inhib 76*.
Screening COc1ccc(C)cc1-n1nnnc1SCC(=O)Nc1cc(C)on1 returned PTK2B oligo ant -1.1.
`COC(=O)CNC(=O)COC(=O)c1cc(F)c(F)cc1Cl` gave CYP2C9 activ 1, PTK2B oligo ant 0.57, CYP2C19 activ 1, CYP2C9 inhib -4 and CYP2C19 inhib 4.
For O=C(CSc1nnc(C2CCCCC2)n1Cc1ccccc1)NCc1ccco1 the results were CYP2C9 activ 0.3, PTK2B oligo ant 0.68, CYP2C19 activ 0.6, CYP2C9 inhib 66* and CYP2C19 inhib 43.
Screening O=C(CCn1c(=O)oc2ccccc21)NCc1cccs1 returned PTK2B oligo ant -0.27.
For CCOc1ccccc1NC(=O)CCC(=O)O the results were CYP2C9 activ 0.8, PTK2B oligo ant -0.37, CYP2C19 activ 0.8, CYP2C9 inhib 21 and CYP2C19 inhib 22.
`CCCCCC(=O)N1CCCC(c2nc(-c3ccc(OC)cc3)no2)C1` (stereo not drawn) gave CYP2C9 activ 0.3, PTK2B oligo ant 0.11, CYP2C19 activ 0.4, CYP2C9 inhib 67* and CYP2C19 inhib 64*.
Screening CC(C)NC(=O)Cn1nnc(-c2cccc(NC(=O)c3ccccc3F)c2)n1 returned CYP2C9 activ 0.9, PTK2B oligo ant 0.36, CYP2C19 activ 1.1, CYP2C9 inhib 10 and CYP2C19 inhib -9.
`O=C(NCCCN1CCOCC1)C(C(=O)c1ccccc1)n1ccccc1=O` (stereo not drawn) gave CYP2C9 activ 0.9, PTK2B oligo ant 0.22, CYP2C19 activ 1, CYP2C9 inhib 6 and CYP2C19 inhib 4.
For Cc1ccc(-n2c(-c3ccccc3)n[nH]c2=S)cc1 the results were PTK2B oligo ant -0.13.
For N#Cc1nn(-c2ccccc2)nc1N1CCCCC1 the results were CYP2C9 activ 0.5, PTK2B oligo ant -0.18, CYP2C19 activ 0.8, CYP2C9 inhib 51* and CYP2C19 inhib 16.
`CC1CC(C)CN(C(=O)c2cc3c(s2)CCC3)C1` (stereo not drawn) gave CYP2C9 activ 0.9, PTK2B oligo ant -0.57, CYP2C19 activ 0.9, CYP2C9 inhib 11 and CYP2C19 inhib 6.
For c1cnc(Oc2ccc(-c3nnco3)cc2)cn1 the results were CYP2C9 activ 0.8, PTK2B oligo ant -0.56, CYP2C19 activ 0.5, CYP2C9 inhib 15 and CYP2C19 inhib 54*.
Screening COC(=O)c1c(-c2ccc3ccccc3c2)csc1NC(=O)Cc1ccc(OC)c(OC)c1 returned CYP2C9 activ 0.2, PTK2B oligo ant -2.1, CYP2C19 activ 0.5, CYP2C9 inhib 80* and CYP2C19 inhib 48.
O=C(CSc1ccc(Cl)cc1)NCC1CCCO1 (stereo not drawn) was read as CYP2C9 activ 0.8, PTK2B oligo ant 0.65, CYP2C19 activ 0.6, CYP2C9 inhib 22 and CYP2C19 inhib 37.
`CCOC(=O)C1CCCN(S(=O)(=O)c2cc(OCC(N)=O)c(C)cc2Cl)C1` (stereo not drawn) gave CYP2C9 activ 1.2, PTK2B oligo ant -1.2, CYP2C19 activ 0.1, CYP2C9 inhib -18 and CYP2C19 inhib 91*.
Screening Cc1cc(OC(=O)c2ccco2)c2c(C)cc(=O)oc2c1 returned CYP2C9 activ 1.5, PTK2B oligo ant 0.76, CYP2C19 activ 1, CYP2C9 inhib -49 and CYP2C19 inhib -4.
O=C(CN1C(=O)CCS(=O)(=O)c2ccccc21)Nc1cccc(F)c1 was read as CYP2C9 activ 1.2, PTK2B oligo ant 0.71, CYP2C19 activ 1.1, CYP2C9 inhib -21 and CYP2C19 inhib -12.
`Cc1c(Br)c([N+](=O)[O-])nn1CC(=O)NCc1cccnc1` gave CYP2C9 activ 0.3, PTK2B oligo ant 0.25, CYP2C19 activ 0.1, CYP2C9 inhib 68* and CYP2C19 inhib 90*.

Screening results (PubChem)
